Data from PubChem BioAssay.
Calls of active or inactive are those of the source. No rule for the calls is given here.

What follows are compounds tested against Pantothenate synthetase (Mycobacterium tuberculosis (strain ATCC 25618 / H37Rv)) (UniProt P9WIL5) (assay: Recombinant Mtb pantothenate synthetase (PanC) inhibitors, coupled enzyme, confirmatory (AID 375;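 also: 0% = full reaction with vehicle and 100% = no enzyme background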)). Details: coupled enzyme assay; at 10 µM, stronger effect = higher value.
Pantothenate synthetase (Mycobacterium tuberculosis (strain ATCC 25618 / H37Rv)), sequence (P9WIL5 whole entry, looked up): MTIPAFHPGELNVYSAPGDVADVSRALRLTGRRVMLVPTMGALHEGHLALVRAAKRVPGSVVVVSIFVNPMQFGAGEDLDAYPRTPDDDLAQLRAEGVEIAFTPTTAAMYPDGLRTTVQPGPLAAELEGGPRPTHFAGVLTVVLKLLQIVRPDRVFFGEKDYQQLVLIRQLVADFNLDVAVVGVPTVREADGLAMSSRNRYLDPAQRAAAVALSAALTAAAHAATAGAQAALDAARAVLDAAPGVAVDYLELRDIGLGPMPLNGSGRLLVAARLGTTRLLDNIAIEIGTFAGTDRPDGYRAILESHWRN

Compound	inhibition
Cc1c(CNCc2cccs2)c(C(=O)O)c(C)n1Cc1ccccc1	0% (inactive)
COc1ccc(S(=O)(=O)NCc2ccco2)cc1-c1nnc2c3ccccc3c(C)nn12	8% (inactive)
Cc1cnc(NC(=O)CSc2nnc(COc3c(C)cccc3C)o2)s1	8% (inactive)
COC(=O)CCCCCc1ccc(C(C)=O)s1	4% (inactive)
Cc1nc2cc(CO)ccc2n1C	4% (inactive)
O=C(Nc1nc2c(s1)CCc1ccccc1-2)c1cccs1	8% (inactive)
CCCCCCNC(=O)c1c(N)n(/N=C/c2ccco2)c2nc3ccccc3nc12	5% (inactive)
CCC1(CC)NC(=O)NC1=O	0% (inactive)
COc1cccc(N2C(=O)C(O)=C(C(C)=O)C2c2ccc(OC)c(OC)c2)c1 (stereo not drawn)	0% (inactive)
Cc1ccc(N2CCN(C(=O)c3ccccc3Br)CC2)c(C)c1	6% (inactive)
CN(C)CCCNC(=O)CCC1CCCCC1	6% (inactive)
Cc1cccc(-n2c(N)c(C(=O)N3CCN(C)CC3)sc2=S)c1	1% (inactive)
COc1ccc(OC)c(NC(=O)CCN2CCC(C)CC2)c1	0% (inactive)
CCCNC(=O)CS(=O)(=O)Cc1nc(-c2cccc(OC)c2)oc1C	0% (inactive)
CCOC(=O)c1sc(N2C(=O)C(O)=C(C(=O)c3ccco3)C2c2ccccc2)nc1C (stereo not drawn)	0% (inactive)
COc1ccc2c(CC(=O)Nc3ccc(OC)c(NS(=O)(=O)c4ccc(F)cc4)c3)coc2c1	1% (inactive)
CCN1CCc2c(C#N)c(N3CCCCC3)nc(NCc3ccccc3)c2C1	0% (inactive)
CCCNC(=O)C1CCN(S(=O)(=O)c2ccc3nc4c(c(C(=O)O)c3c2)CCCCC4)CC1	0% (inactive)
